Article PMC5540273 (PLoS ONE, 2017)

Assays:
Conditions in all cases: concentration: 1 μM, replicates: in singlicate; n = 1
[1] = test system: CDKL5
[2] = test system: CHEK1
[3] = test system: CHEK2
[4] = test system: CIT
[5] = test system: CLK1
[6] = test system: CLK2
[7] = test system: CLK3
[8] = test system: CLK4
[9] = test system: CSF1R-autoinhibited
[10] = test system: CSF1R
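Further: KINOMEscan kinase panel screen.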

Compound: O=C(Nc1n[nH]c2nc(-c3cccs3)c(Br)cc12)C1CCCC1 [SB-743341]
- %Inh [1]: 0%
- %Inh [2]: 9%
- %Inh [3]: 9%
- %Inh [4]: 4%
- %Inh [5]: 0%
- %Inh [6]: 18%
- %Inh [7]: 31%
- %Inh [8]: 12%
- %Inh [9]: 0%
- %Inh [10]: 18%

Compound: CSc1ccc(-c2nc3n(c2-c2ccncc2)CCC3)cc1 [SKF-105561]
- %Inh [1]: 6%
- %Inh [2]: 0%
- %Inh [3]: 0%
- %Inh [4]: 11%
- %Inh [5]: 5%
- %Inh [6]: 0%
- %Inh [7]: 13%
- %Inh [8]: 3%
- %Inh [9]: 3%
- %Inh [10]: 40%

Compound: Fc1ccc(-c2nc[nH]c2-c2ccncc2)cc1 [SB-217360]
- %Inh [1]: 2%
- %Inh [2]: 0%
- %Inh [3]: 16%
- %Inh [4]: 93.7%
- %Inh [5]: 5%
- %Inh [6]: 10%
- %Inh [7]: 10%
- %Inh [8]: 0%
- %Inh [9]: 0%
- %Inh [10]: 0%

Compound: Nc1cccc(-c2ccc3c(N)n[nH]c3c2)n1 [GSK2192730]
- %Inh [1]: 4%
- %Inh [2]: 0%
- %Inh [3]: 13%
- %Inh [4]: 17%
- %Inh [5]: 28%
- %Inh [6]: 18%
- %Inh [7]: 0%
- %Inh [8]: 0%
- %Inh [9]: 0%
- %Inh [10]: 14%

Compound: Cc1ccc(NC(=O)Nc2ccccc2F)cc1-c1ccc(C(=O)Nc2ccncc2)cc1 [GSK1398477]
- %Inh [1]: 18%
- %Inh [2]: 5%
- %Inh [3]: 0%
- %Inh [4]: 89%
- %Inh [5]: 16%
- %Inh [6]: 0%
- %Inh [7]: 3%
- %Inh [8]: 40%
- %Inh [9]: 0%
- %Inh [10]: 85%

Compound: Cc1c(Cn2c(C)c(C)n3c(=O)cc(N4CCOCC4)nc23)cccc1C(F)(F)F [GSK2328680]
- %Inh [1]: 0%
- %Inh [2]: 0%
- %Inh [3]: 8%
- %Inh [4]: 19%
- %Inh [5]: 22%
- %Inh [6]: 0%
- %Inh [7]: 6%
- %Inh [8]: 21%
- %Inh [9]: 14%
- %Inh [10]: 0%

Compound: Cc1cccc2c(-c3ccncn3)c(-c3ccc(F)cc3)nn12 [GW515532]
- %Inh [1]: 0%
- %Inh [2]: 5%
- %Inh [3]: 0%
- %Inh [4]: 82%
- %Inh [5]: 99.9%
- %Inh [6]: 0%
- %Inh [7]: 100%
- %Inh [8]: 22%
- %Inh [9]: 0%
- %Inh [10]: 0%

Compound: O=C(Nc1n[nH]c2nc(-c3ccco3)c(Br)cc12)C1CCN(Cc2ccccc2)C1.O=C(O)[C@H](O)[C@@H](O)C(=O)O (stereo not drawn) [SB-742034]
- %Inh [1]: 85%
- %Inh [2]: 16%
- %Inh [3]: 0%
- %Inh [4]: 0%
- %Inh [5]: 0%
- %Inh [6]: 0%
- %Inh [7]: 0%
- %Inh [8]: 7%
- %Inh [9]: 0%
- %Inh [10]: 10%

Compound: COc1ccc(CSc2nnc(-c3ccc4nccn4c3)o2)cc1C(F)(F)F
- %Inh [1]: 16%
- %Inh [2]: 23%
- %Inh [3]: 17%
- %Inh [4]: 14%
- %Inh [5]: 97.1%
- %Inh [6]: 91.9%
- %Inh [7]: 12%
- %Inh [8]: 90.3%
- %Inh [9]: 6%
- %Inh [10]: 17%

Compound: O=C(Nc1n[nH]c2cc(-c3ccsc3)ccc12)C1CC1 [SB-732932]
- %Inh [1]: 17%
- %Inh [2]: 0%
- %Inh [3]: 0%
- %Inh [4]: 0%
- %Inh [5]: 2%
- %Inh [6]: 21%
- %Inh [7]: 0%
- %Inh [8]: 7%
- %Inh [9]: 16%
- %Inh [10]: 16%

Compound: Cc1cnc(N)c(/C=C/c2cncc(C(=O)NCCc3ccc(Cl)cc3Cl)c2)c1.Cl [GSK190937]
- %Inh [1]: 9%
- %Inh [2]: 0%
- %Inh [3]: 26%
- %Inh [4]: 31%
- %Inh [5]: 38%
- %Inh [6]: 48%
- %Inh [7]: 0%
- %Inh [8]: 57%
- %Inh [9]: 6%
- %Inh [10]: 25%

Compound: COc1ccc(CSc2nnc(-c3ccc4c(c3)CCO4)o2)cc1
- %Inh [1]: 0%
- %Inh [2]: 0%
- %Inh [3]: 0%
- %Inh [4]: 0%
- %Inh [5]: 64%
- %Inh [6]: 28%
- %Inh [7]: 0%
- %Inh [8]: 81%
- %Inh [9]: 10%
- %Inh [10]: 0%

Compound: O=C1NC(=O)C(c2ccc(Cl)cc2)=C1Nc1ccc(O)cc1 [SB-340867]
- %Inh [1]: 0%
- %Inh [2]: 0%
- %Inh [3]: 0%
- %Inh [4]: 0%
- %Inh [5]: 51%
- %Inh [6]: 65%
- %Inh [7]: 0%
- %Inh [8]: 29%
- %Inh [9]: 0%
- %Inh [10]: 0%

Compound: COC(=O)c1cccc(NC(=O)NC2CCN(c3ccnc(Nc4ccc(OC)cc4)n3)C2)c1 (stereo not drawn) [GSK1379746]
- %Inh [1]: 0%
- %Inh [2]: 0%
- %Inh [3]: 0%
- %Inh [4]: 0%
- %Inh [5]: 21%
- %Inh [6]: 100%
- %Inh [7]: 0%
- %Inh [8]: 24%
- %Inh [9]: 28%
- %Inh [10]: 0%

Compound: CNc1nc(-c2ccc3c(N)n[nH]c3c2)cc(N2C[C@@H](C(=O)NC3CCCCC3)OC[C@H]2C)n1 [GSK2375584]
- %Inh [1]: 1%
- %Inh [2]: 7%
- %Inh [3]: 27%
- %Inh [4]: 0%
- %Inh [5]: 21%
- %Inh [6]: 0%
- %Inh [7]: 0%
- %Inh [8]: 20%
- %Inh [9]: 37%
- %Inh [10]: 2%

Compound: COc1ccc(CSc2nnc(-c3ccc4ncsc4c3)o2)cc1C(F)(F)F
- %Inh [1]: 8%
- %Inh [2]: 1%
- %Inh [3]: 17%
- %Inh [4]: 9%
- %Inh [5]: 90.5%
- %Inh [6]: 39%
- %Inh [7]: 0%
- %Inh [8]: 83%
- %Inh [9]: 0%
- %Inh [10]: 1%

Compound: Nc1nccc(-c2c(-c3ccc(F)cc3)ncn2C2CCN(Cc3ccccc3)CC2)n1 [SB-219980]
- %Inh [1]: 2%
- %Inh [2]: 0%
- %Inh [3]: 8%
- %Inh [4]: 97.6%
- %Inh [5]: 0%
- %Inh [6]: 6%
- %Inh [7]: 0%
- %Inh [8]: 0%
- %Inh [9]: 15%
- %Inh [10]: 0%

Compound: c1ccc(-c2ccnc3[nH]ccc23)cc1 [SB-693578]
- %Inh [1]: 9%
- %Inh [2]: 12%
- %Inh [3]: 0%
- %Inh [4]: 3%
- %Inh [5]: 12%
- %Inh [6]: 8%
- %Inh [7]: 29%
- %Inh [8]: 5%
- %Inh [9]: 47%
- %Inh [10]: 8%

Compound: CCc1ccc(-c2ccc3c(c2)-c2n[nH]cc2S(=O)(=O)N3C)cc1
- %Inh [1]: 0%
- %Inh [2]: 0%
- %Inh [3]: 0%
- %Inh [4]: 0%
- %Inh [5]: 0%
- %Inh [6]: 0%
- %Inh [7]: 1%
- %Inh [8]: 4%
- %Inh [9]: 5%
- %Inh [10]: 0%

Compound: COc1ccc(Nc2nccc(N3CCC(NC(=O)C(C)c4ccc(Cl)cc4)C3)n2)cc1 (stereo not drawn) [GSK1379735]
- %Inh [1]: 9%
- %Inh [2]: 26%
- %Inh [3]: 0%
- %Inh [4]: 26%
- %Inh [5]: 16%
- %Inh [6]: 13%
- %Inh [7]: 0%
- %Inh [8]: 8%
- %Inh [9]: 8%
- %Inh [10]: 27%

Compound: O=C(Nc1n[nH]c2nc(-c3cccs3)c(Br)cc12)C1CC1 [SB-735297]
- %Inh [1]: 0%
- %Inh [2]: 0%
- %Inh [3]: 0%
- %Inh [4]: 0%
- %Inh [5]: 11%
- %Inh [6]: 0%
- %Inh [7]: 0%
- %Inh [8]: 0%
- %Inh [9]: 0%
- %Inh [10]: 0%
